Inconclusive results are not listed. The source made the active and inactive calls. How the source made its calls, unless noted: active means hit-call score of the fitted dose curve at least 0.9, where 1 is the maximum; inactive means score below 0.9.
Experiments:
[1] = biological target: Oxysterols receptor LXR-alpha (Homo sapiens) (UniProt Q13133); experiment: ATG_LXRa_TRANS: Attagene TRANS-FACTORIAL HepG2 Assay for human Liver X Receptor alpha (LXRa) (AID 2282980; active means hit-call score of the fitted dose curve at least 0.9, where 1 is the maximum); details: HepG2 Attagene TRANS reporter, LXRa transactivation
Chain of Oxysterols receptor LXR-alpha (Homo sapiens) (Q13133 whole entry, looked up, the tested form may be a part): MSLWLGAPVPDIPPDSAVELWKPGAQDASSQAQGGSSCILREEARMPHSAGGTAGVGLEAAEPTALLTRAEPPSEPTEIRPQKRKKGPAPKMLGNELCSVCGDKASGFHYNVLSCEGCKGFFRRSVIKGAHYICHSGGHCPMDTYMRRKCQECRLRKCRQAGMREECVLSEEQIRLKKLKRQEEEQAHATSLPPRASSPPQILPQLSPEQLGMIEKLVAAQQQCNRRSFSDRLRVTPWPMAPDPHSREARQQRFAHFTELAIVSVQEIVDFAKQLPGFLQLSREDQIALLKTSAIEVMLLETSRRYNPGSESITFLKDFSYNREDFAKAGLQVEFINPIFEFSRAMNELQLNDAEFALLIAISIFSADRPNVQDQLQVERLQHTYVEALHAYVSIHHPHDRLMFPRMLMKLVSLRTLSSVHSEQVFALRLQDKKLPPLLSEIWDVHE
Method in brief: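 In this multiplexed TRANS system, compounds act on HepG2 cells carrying GAL4-UAS reporter units and a receptor-GAL4 fusion for 24 h. Induced reporter RNA is amplified, fluorescently labelled and sized by capillary electrophoresis, with DMSO as baseline.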

[2] = biological target: Oxysterols receptor LXR-beta (Homo sapiens) (UniProt P55055); experiment: ATG_LXRb_TRANS: Attagene TRANS-FACTORIAL HepG2 Assay for human Liver X Receptor beta (LXRb) (AID 2282981; active means hit-call score of the fitted dose curve at least 0.9, where 1 is the maximum); details: HepG2 Attagene TRANS GAL4-LXRb reporter, mRNA
Chain of Oxysterols receptor LXR-beta (Homo sapiens) (P55055 whole entry, looked up, the tested form may be a part): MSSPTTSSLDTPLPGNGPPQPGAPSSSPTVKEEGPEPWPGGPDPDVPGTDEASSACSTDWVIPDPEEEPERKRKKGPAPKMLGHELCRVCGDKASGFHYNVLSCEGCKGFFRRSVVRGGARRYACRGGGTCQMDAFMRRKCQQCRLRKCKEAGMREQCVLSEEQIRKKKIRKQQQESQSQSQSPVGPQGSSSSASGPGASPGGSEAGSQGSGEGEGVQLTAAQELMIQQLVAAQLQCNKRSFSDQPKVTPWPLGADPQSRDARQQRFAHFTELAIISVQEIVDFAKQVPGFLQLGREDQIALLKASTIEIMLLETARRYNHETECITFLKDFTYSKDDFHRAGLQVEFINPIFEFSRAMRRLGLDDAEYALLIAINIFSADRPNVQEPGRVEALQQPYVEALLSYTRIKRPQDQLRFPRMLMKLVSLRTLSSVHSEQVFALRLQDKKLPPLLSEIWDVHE
Method in brief: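 Measures induction of a Gal4-driven reporter transcript in HepG2 cells expressing an exogenous LXRb-Gal4 fusion. Cells are exposed to compound for 24 h before RNA isolation and RT-PCR with capillary electrophoresis detection.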

[3] = biological target: Hepatocyte nuclear factor 4-alpha (Homo sapiens) (UniProt P41235); experiment: ATG_HNF4a_TRANS: Attagene TRANS-FACTORIAL HepG2 Assay for human Hepatocyte Nuclear Factor 4 alpha (HNF4a) (AID 2282982; active means hit-call score of the fitted dose curve at least 0.9, where 1 is the maximum); details: HepG2 HNF4a transactivation reporter, mRNA readout
Chain of Hepatocyte nuclear factor 4-alpha (Homo sapiens) (P41235 whole entry, looked up, the tested form may be a part): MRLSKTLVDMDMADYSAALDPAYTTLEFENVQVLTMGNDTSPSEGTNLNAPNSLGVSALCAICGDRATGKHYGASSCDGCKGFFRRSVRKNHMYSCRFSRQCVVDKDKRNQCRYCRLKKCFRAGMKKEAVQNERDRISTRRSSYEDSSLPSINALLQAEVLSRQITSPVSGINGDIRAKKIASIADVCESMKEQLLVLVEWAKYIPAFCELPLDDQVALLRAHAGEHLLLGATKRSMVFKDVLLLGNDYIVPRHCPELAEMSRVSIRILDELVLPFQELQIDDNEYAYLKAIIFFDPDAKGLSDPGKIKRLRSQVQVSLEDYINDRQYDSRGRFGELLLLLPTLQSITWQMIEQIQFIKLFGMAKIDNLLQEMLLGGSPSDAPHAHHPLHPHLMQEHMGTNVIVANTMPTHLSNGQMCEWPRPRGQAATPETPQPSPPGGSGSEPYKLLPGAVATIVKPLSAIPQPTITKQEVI
Method in brief: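 In this trans-factorial format, a chimeric HNF4a-GAL4 fusion drives a GAL4-UAS reporter in transfected HepG2 liver cells. After 24 h treatment, reporter mRNA induction is measured by RT-PCR with capillary electrophoresis, relative to DMSO.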

[4] = ATG_M_06_TRANS: Attagene TRANS-FACTORIAL HepG2 Assay for M06 Transcription Factor (Internal Marker) (AID 2282983; active means hit-call score of the fitted dose curve at least 0.9, where 1 is the maximum); details: HepG2 Attagene TRANS M06 internal marker reporter
Method in brief: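 Multi-reporter-transfected HepG2, 24 h treatment; reporter transcripts quantified via RT-PCR, primer-extension labelling and CE. DMSO-normalized gain-of-signal fit.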

[5] = ATG_M_32_TRANS: Attagene TRANS-FACTORIAL HepG2 Assay for M32 Transcription Factor (Internal Marker) (AID 2282984; active means hit-call score of the fitted dose curve at least 0.9, where 1 is the maximum;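 further: transcript level of a background control reporter unit measured by RT-PCR and capillary electrophoresis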); details: HepG2 Attagene TRANS M32 internal marker reporter
Method in brief: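 After 24 h dosing of transfected HepG2 cells, total RNA was reverse-transcribed, reporter sequences PCR-amplified, 6-FAM labelled by primer extension and HpaI-digested before capillary electrophoresis. Signal increase over DMSO was fitted.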

[6] = biological target: Transcriptional activator Myb (Homo sapiens) (UniProt P10242); experiment: ATG_Myb_CIS: Attagene CIS-FACTORIAL HepG2 Assay for human Myeloblastosis (Myb) Proto-Oncogene Transcription Factor (AID 2282986); details: HepG2 Attagene CIS-FACTORIAL Myb reporter transcription; actives raise or lower the signal
Chain of Transcriptional activator Myb (Homo sapiens) (P10242 whole entry, looked up): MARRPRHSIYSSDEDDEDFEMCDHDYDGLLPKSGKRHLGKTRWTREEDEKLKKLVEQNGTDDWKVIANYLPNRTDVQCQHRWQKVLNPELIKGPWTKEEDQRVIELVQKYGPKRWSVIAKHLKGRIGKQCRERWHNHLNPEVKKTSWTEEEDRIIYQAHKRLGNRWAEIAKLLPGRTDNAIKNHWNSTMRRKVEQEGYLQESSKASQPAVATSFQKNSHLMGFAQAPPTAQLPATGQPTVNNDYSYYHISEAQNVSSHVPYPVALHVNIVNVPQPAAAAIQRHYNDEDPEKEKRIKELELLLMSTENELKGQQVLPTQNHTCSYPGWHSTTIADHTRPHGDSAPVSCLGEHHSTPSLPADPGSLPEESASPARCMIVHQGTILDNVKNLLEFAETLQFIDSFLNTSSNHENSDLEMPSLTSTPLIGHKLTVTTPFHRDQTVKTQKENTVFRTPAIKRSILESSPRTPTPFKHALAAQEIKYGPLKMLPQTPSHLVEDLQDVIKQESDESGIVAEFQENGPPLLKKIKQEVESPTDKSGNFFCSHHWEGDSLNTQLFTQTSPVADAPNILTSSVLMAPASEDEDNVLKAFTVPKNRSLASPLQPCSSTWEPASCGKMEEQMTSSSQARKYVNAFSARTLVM
Method in brief: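 In this HepG2 transient-transfection format, cis-regulated reporter mRNA is quantified 24 h post-dosing by RT-PCR with capillary electrophoresis, fitted bidirectionally to DMSO baseline.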

[7] = biological target: Nuclear respiratory factor 1 (Homo sapiens) (UniProt Q16656); experiment: ATG_NRF1_CIS: Attagene CIS-FACTORIAL HepG2 Assay for human Nuclear Respiratory Factor 1 (NRF1) Orphan Gene (AID 2282987); details: HepG2 NRF1 cis-element reporter, Attagene multiplex; actives raise or lower the signal
Chain of Nuclear respiratory factor 1 (Homo sapiens) (Q16656 whole entry, looked up): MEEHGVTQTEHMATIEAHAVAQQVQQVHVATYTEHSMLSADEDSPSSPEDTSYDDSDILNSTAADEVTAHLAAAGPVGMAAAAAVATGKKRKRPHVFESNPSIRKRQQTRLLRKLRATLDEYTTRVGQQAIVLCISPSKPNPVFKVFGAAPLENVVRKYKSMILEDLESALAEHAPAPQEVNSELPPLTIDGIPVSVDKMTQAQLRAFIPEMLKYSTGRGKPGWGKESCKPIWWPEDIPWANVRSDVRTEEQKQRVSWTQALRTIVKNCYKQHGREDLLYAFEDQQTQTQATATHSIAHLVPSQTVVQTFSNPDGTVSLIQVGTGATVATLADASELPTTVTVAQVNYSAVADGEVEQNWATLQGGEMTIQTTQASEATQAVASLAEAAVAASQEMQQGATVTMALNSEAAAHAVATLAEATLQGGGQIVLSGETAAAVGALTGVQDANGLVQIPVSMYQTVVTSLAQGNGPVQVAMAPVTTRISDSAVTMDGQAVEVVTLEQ
Method in brief: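 Using DMSO as baseline, gain- or loss-of-signal was fitted for reporter mRNA levels in HepG2 cells transiently transfected with cis-regulated reporter units. Samples were taken 24 h after dosing and read by RT-PCR with capillary electrophoresis.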

[8] = biological target: Myc proto-oncogene protein (Homo sapiens) (UniProt P01106); experiment: ATG_Myc_CIS: Attagene CIS-FACTORIAL HepG2 Assay for human Myelocytomatosis (Myc) Proto-Oncogene Transcription Factor (AID 2282990); details: HepG2, Attagene cis-reporter transcription factor activity; actives raise or lower the signal
Chain of Myc proto-oncogene protein (Homo sapiens) (P01106 whole entry, looked up): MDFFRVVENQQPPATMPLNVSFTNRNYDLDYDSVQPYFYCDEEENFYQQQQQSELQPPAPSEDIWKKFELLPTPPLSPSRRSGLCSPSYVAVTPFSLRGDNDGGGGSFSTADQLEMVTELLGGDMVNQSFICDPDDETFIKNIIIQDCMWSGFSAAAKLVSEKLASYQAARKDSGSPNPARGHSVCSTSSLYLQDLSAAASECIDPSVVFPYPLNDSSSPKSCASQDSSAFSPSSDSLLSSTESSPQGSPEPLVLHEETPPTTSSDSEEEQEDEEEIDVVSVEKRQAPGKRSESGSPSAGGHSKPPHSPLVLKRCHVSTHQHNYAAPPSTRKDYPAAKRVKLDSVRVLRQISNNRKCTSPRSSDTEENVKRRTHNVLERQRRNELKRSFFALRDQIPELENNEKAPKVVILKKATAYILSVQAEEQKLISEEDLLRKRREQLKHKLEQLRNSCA
Method in brief: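 DMSO-normalised, bidirectionally fitted reporter mRNA signal. HepG2 cells transfected with cis reporter constructs, treated 24 h; transcripts detected by RT-PCR, 6-FAM primer extension and CE.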

[9] = ATG_NF_kB_CIS: Attagene CIS-FACTORIAL HepG2 Assay for human Nuclear Factor Kappa B (NF-kB) (AID 2282991); details: HepG2 Attagene cis-factorial NF-kB reporter mRNA; actives raise or lower the signal
Method in brief: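 Endpoint from a 52-component multiplexed HepG2 reporter panel: cis-regulated transcription units transiently transfected, 24 h dosing, reporter mRNA quantified by RT-PCR and capillary electrophoresis, scored as increase or decrease against DMSO.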

[10] = ATG_NRF2_ARE_CIS: Attagene CIS-FACTORIAL HepG2 Assay for human Nuclear Factor Erythroid 2 Related Factor 2 (NFR2) response to Antioxidant Response Elements (ARE) (AID 2282992); details: HepG2 Attagene ARE/NRF2 reporter, transcription factor activity; actives raise or lower the signal;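 on AC50: reporter mRNA level measured by RT-PCR and capillary electrophoresis fluorescence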
Method in brief: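 Readout: reporter mRNA quantified by RT-PCR plus FAM-labelled primer extension, HpaI digestion and capillary electrophoresis, 24 h after dosing transfected HepG2 cells. Gain or loss of signal is fitted bidirectionally against DMSO baseline.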

[11] = ATG_Oct_MLP_CIS: Attagene CIS-FACTORIAL HepG2 Assay for human Octamer-Binding Transcription Factor (Oct) (AID 2282993); details: HepG2 Attagene cis-factorial Oct reporter, mRNA; actives raise or lower the signal
Method in brief: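 Read-out: reporter mRNA via RT-PCR plus capillary electrophoresis of 6-FAM-labelled fragments. Transiently transfected HepG2, 24 h exposure, endogenous TF activity on cis elements. Gain or loss of signal fitted relative to DMSO.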

[12] = biological target: Cellular tumor antigen p53 (Homo sapiens) (UniProt P04637); experiment: ATG_p53_CIS: Attagene CIS-FACTORIAL HepG2 Assay for human p53 Transcription Factor (AID 2282994); details: HepG2 p53 cis-element reporter, Attagene mRNA; actives raise or lower the signal
Chain of Cellular tumor antigen p53 (Homo sapiens) (P04637 whole entry, looked up): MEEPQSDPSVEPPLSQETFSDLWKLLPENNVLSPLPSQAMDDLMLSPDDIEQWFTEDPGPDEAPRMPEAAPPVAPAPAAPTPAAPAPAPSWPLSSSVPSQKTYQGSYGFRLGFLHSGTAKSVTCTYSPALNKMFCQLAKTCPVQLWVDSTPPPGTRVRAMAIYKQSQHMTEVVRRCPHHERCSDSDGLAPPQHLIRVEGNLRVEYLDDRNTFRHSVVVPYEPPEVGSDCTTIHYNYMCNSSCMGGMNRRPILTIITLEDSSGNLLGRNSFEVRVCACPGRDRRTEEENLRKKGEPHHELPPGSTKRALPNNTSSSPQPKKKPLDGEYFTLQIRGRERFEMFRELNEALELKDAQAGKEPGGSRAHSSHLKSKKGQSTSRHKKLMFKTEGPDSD
Method in brief: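 Read-out: reporter mRNA by RT-PCR plus capillary electrophoresis with fluorescence detection. Human HepG2 liver cells carried transfected multi-reporter cis-element constructs, dosed 24 h. Gain or loss of signal fitted bidirectionally against DMSO control.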

[13] = biological target: Bile acid receptor (Homo sapiens) (UniProt Q96RI1); experiment: ATG_FXR_TRANS: Attagene TRANS-FACTORIAL HepG2 Assay for Farnesoid X Receptor (FXR) (AID 2282979; active means hit-call score of the fitted dose curve at least 0.9, where 1 is the maximum;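 further: hits raise reporter mRNA above DMSO so AC50 marks FXR activation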); details: HepG2 Attagene TRANS FXR-GAL4 reporter transcription
Chain of Bile acid receptor (Homo sapiens) (Q96RI1 whole entry, looked up, the tested form may be a part): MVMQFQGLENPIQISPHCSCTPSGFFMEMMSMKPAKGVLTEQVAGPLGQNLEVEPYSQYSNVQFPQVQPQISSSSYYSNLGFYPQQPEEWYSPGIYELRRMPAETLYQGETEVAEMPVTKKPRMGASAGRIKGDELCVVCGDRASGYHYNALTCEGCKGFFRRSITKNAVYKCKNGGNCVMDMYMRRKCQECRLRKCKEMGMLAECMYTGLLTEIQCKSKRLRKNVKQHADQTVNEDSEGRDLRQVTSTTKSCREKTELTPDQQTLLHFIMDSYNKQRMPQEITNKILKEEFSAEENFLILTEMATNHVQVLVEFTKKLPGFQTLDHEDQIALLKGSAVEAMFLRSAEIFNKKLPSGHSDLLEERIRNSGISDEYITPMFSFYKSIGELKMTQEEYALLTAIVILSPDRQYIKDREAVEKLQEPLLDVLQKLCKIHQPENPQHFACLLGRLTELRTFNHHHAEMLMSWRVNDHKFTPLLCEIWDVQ
Method in brief: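 After 24 h chemical treatment of transfected HepG2 cells, GAL4-UAS reporter transcripts driven by an exogenous FXR-GAL4 fusion were measured by RT-PCR and capillary electrophoresis. Increases over DMSO were fitted.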

[14] = biological target: Nuclear receptor subfamily 4 group A member 2 (Homo sapiens) (UniProt P43354); experiment: ATG_NURR1_TRANS: Attagene TRANS-FACTORIAL HepG2 Assay for human Nuclear Receptor Related Protein 1 (NURR1) (AID 2282985; active means hit-call score of the fitted dose curve at least 0.9, where 1 is the maximum); details: HepG2 Attagene TRANS reporter, mRNA readout
Chain of Nuclear receptor subfamily 4 group A member 2 (Homo sapiens) (P43354 whole entry, looked up, the tested form may be a part): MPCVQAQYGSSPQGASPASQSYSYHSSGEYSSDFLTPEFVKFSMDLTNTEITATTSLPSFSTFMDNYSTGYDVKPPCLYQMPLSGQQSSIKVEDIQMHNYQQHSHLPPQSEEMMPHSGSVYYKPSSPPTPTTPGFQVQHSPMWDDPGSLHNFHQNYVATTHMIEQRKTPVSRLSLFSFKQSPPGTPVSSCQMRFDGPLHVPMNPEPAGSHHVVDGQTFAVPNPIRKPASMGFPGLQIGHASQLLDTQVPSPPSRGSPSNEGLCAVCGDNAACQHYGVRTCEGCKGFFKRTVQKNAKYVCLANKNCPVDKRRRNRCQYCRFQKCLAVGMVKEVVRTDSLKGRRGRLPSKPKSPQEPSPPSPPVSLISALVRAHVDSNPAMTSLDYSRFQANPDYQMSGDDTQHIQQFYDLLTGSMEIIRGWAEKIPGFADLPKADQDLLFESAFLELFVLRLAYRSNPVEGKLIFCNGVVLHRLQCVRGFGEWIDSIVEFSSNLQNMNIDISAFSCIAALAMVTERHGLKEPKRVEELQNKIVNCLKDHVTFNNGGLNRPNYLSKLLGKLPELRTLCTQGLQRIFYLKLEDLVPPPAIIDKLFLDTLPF
Method in brief: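 Chimeric NR-Gal4 fusion activity measured in HepG2 after 24 h treatment. Reporter transcripts detected by RT-PCR and capillary electrophoresis fluorescence; positive-direction curve fitting against DMSO.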

[15] = BSK_3C_uPAR: BioMAP Diversity Plus: 3C Assay for Urokinase-type plasminogen activator receptor (uPAR) Biomarker Activity (AID 2282998); details: BioMAP 3C HUVEC, uPAR biomarker ELISA; actives raise or lower the signal
Method in brief: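 HUVEC primary cells; 24 h post-dose; uPAR by ELISA; gain or loss of signal fitted bidirectionally vs DMSO baseline.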

[16] = BSK_4H_Eotaxin3: BioMAP Diversity Plus: 4H Assay for Eotaxin 3 Biomarker Activity (AID 2283000); details: primary human endothelial cells (HUVEC); actives raise or lower the signal;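 further: CCL26 protein level quantified by ELISA in parallel with SRB cytotoxicity check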
Method in brief: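 ELISA quantitation of CCL26 (Eotaxin-3) protein from chemically dosed human vascular endothelial cells at 24 h; increases and decreases both scored relative to DMSO-treated baseline.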

[17] = ATG_NFI_CIS: Attagene CIS-FACTORIAL HepG2 Assay for human Nuclear Factor I (NFI) (AID 2282989); details: HepG2 cis-regulatory reporter, NFI response element transcription; actives raise or lower the signal
Method in brief: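 Read-out: reporter mRNA via RT-PCR plus capillary electrophoresis with fluorescence detection. Transiently transfected HepG2 (endogenous TF activity on cis promoters), 24 h compound exposure; gain or loss of signal fitted against DMSO.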

[18] = BSK_3C_TissueFactor: BioMAP Diversity Plus: 3C Assay for Tissue Factor Biomarker Activity (AID 2282997); details: BioMAP 3C HUVEC, tissue factor biomarker readout; actives raise or lower the signal
Method in brief: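 In this endothelial system, HUVEC are treated for 24 h and Tissue Factor is assessed by ELISA, normalised to DMSO.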

Measured: AC50

Cc1ccc(C(=O)c2cc(O)c(O)c([N+](=O)[O-])c2)cc1
not listed: [13] | [14] | [15] | [16] | [17] | [18]
inactive: all other assays above

C=C(C)C1CCC(C)CC1O (centres undefined)
not listed: [9] | [13] | [14] | [15] | [16] | [17] | [18]
inactive: all other assays above

C=CCOC(=O)CCC1CCCCC1
not listed: [2] | [6] | [9] | [17] | [18]
inactive: all other assays above

O=c1[nH]nnc2ccccc12
not listed: [1] | [2] | [4] | [5] | [15] | [16] | [18]
inactive: all other assays above

O=P(c1ccccc1)(c1ccccc1)c1ccccc1
not listed: [1] | [2] | [3] | [10] | [17] | [18]
inactive: all other assays above

OC1C(O)C(O)C(O)C(O)C1O (centres undefined)
not listed: [12] | [13] | [15] | [16] | [18]
inactive: all other assays above

CC1=CC(=O)NS(=O)(=O)O1
not listed: [12] | [13] | [14] | [15] | [16] | [18]
inactive: all other assays above

Cc1cccc(C)c1C
inactive: [13] | [4] | [5] | [7] | [8] | [9] | [10] | [11] | [12]

CC(=O)[C@H]1CC[C@H]2[C@@H]3CC=C4C[C@@H](O)CC[C@]4(C)[C@H]3CC[C@]12C
active: [10] 16.5 µM
not listed: [1] | [2] | [6] | [9]
inactive: all other assays above

CCc1c(C)cc(N)c(CC)c1N
not listed: [1] | [2] | [4] | [6] | [18]
inactive: all other assays above

COC(=O)C1=C(C)NC(C)=C(C(=O)OCCN(C)Cc2ccccc2)C1c1cccc([N+](=O)[O-])c1 (centres undefined)
active: [13] 0.637 µM | [14] 27.2 µM | [7] 6.96 µM
inactive: [5] | [6] | [17] | [9] | [10] | [11]

Cc1ccc(C(=O)O)o1
not listed: [10] | [12] | [13] | [15] | [16] | [18]
inactive: all other assays above

CCCC(C)C=O (centres undefined)
inactive: [13] | [2] | [5] | [6] | [7] | [17] | [8] | [9] | [11] | [12]

CCCC(=O)C(C)=O
inactive: [13] | [4] | [6] | [7] | [8] | [9] | [10] | [11] | [12]

OCc1cccnc1
not listed: [1] | [2] | [4] | [12] | [15] | [16] | [18]
inactive: all other assays above

CCc1ccc(C=O)cc1
not listed: [13] | [15] | [16] | [18]
inactive: all other assays above

CC(C)(Oc1ccc(CCNC(=O)c2ccc(Cl)cc2)cc1)C(=O)O
not listed: [1] | [2] | [12] | [14] | [15] | [16] | [18]
inactive: all other assays above

O=C1NC(=O)c2ccccc21
inactive: [13] | [1] | [4] | [6] | [7] | [17] | [8] | [9] | [10] | [11]

C#C[C@]1(O)CC[C@H]2[C@@H]3CCC4=Cc5oncc5C[C@]4(C)[C@H]3CC[C@@]21C
active: [1] 26.4 µM | [6] 52.5 µM | [17] 57.1 µM | [11] 29 µM | [12] 24.7 µM | [15] 6.51 µM
not listed: [2] | [3] | [5] | [18]
inactive: all other assays above

CCN(CC)c1ccc2c(-c3ccccc3C(=O)O)c3ccc(=[N+](CC)CC)cc-3oc2c1
inactive: [13] | [5] | [6] | [7] | [17] | [8] | [11] | [12]
active: [10] 36.7 µM

O=C(O)COCCN1CCN(C(c2ccccc2)c2ccc(Cl)cc2)CC1 (centres undefined)
inactive: [13] | [4] | [5] | [6] | [8] | [11] | [12]

CC(=O)Nc1ccc(C)cc1C
not listed: [1] | [2] | [4] | [14] | [15] | [16] | [18]
inactive: all other assays above

C=CC(C)(C)O
not listed: [1] | [2] | [14] | [15] | [16] | [18]
inactive: all other assays above

Reference: PubChem BioAssay (EPA / NIEHS)
